In PubChem BioAssay AID463212 (Sanford-Burnham Center for Chemical Genomics, 2010):
Hit rate of the full screen: of about 330,000 compounds, about 4,400 (1.3%) were called active.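 How the source made its calls: active means growth inhibition of the mutant yeast at or above 50%; inactive means the rest.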 Many of the other results were omitted from the sample, so actives are more common in it than they were.

Assay: growth inhibitors of tim23-1 mutant yeast, primary screen, luminescence, uHTS (AID 463212);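 further: temperature-sensitive mutant grown at 25 °C; plate controls were DMSO-treated mutant yeast for no effect and medium wells lacking yeast for full effect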
Conditions: S. cerevisiae tim23-1 growth, BacTiter-Glo luminescence, 24 h; at 20 µM; active compounds read high

inhibition, active:
CC1CCC2CCCCC2N1C(=O)c1cc([N+](=O)[O-])cc([N+](=O)[O-])c1 (stereo unspecified) 51.9%, O=C1[C@@H](c2ccccc2)[C@@H](c2ccccc2)N1c1cccnc1 70.3%, Cc1cccc(NC(=O)c2nc(S(=O)(=O)Cc3ccccc3)ncc2Cl)c1 75.9%, O=c1c2ccccc2[nH]c(=S)n1CCN1CCC(=C(c2ccc(F)cc2)c2ccc(F)cc2)CC1 75.8%, O=C(/C=C/c1ccccc1)c1ccccc1O 55.8%, COc1ccc(/C(N)=N/OC(=O)CCCc2ccccc2)cc1 71.1%, Oc1ccccc1-c1cc(-c2ccc(Cl)cc2)n[nH]1 56.4%, O=C(NC(Nc1nc2ccc([N+](=O)[O-])cc2s1)(C(F)(F)F)C(F)(F)F)c1ccccc1 80.5%, O=C(NCCc1ccc(F)cc1)c1ccc(S(=O)(=O)N2CCCCC2)cc1 53.6%, O=C(/C=C/Sc1ncn[nH]1)c1ccc(Cl)cc1 74.3%, Oc1c(CN2CCN(c3ccc(F)cc3)CC2)cc(Cl)c2cccnc12 54.1%, Cn1c(=O)c(C(=O)Nc2ncccn2)c(O)c2ccccc21 60%, CCSC1=C(C#N)C(=O)n2c1cc1c2CCCC1 58%, COc1cc(NC(=O)c2cccs2)ccc1NC(=O)c1ccccc1Cl 55.3%, Cc1cccc(/C(N)=N/OC(=O)c2ccccc2Cl)c1 72.9%, FC(F)(F)c1cccc(Nc2ncnc3ccccc23)c1 94%, COc1ccc(/C=C(\C#N)C(=O)ONC2=NCCCCC2)cc1 68.2%

inhibition, inactive:
CC(=O)C1=C(O)C(=O)N(c2cccnc2)C1c1ccc([N+](=O)[O-])cc1 (stereo unspecified) 4.69%, COCCCNC(=O)C1CCN(c2ccc(N3CCOCC3)nn2)CC1 16.9%, COc1cc2ccccc2cc1C(=O)N1CCOCC1 22.5%, CCSC1(SCC)N=C(N)C2(C#N)C(c3ccccc3)NC(C)=CC12C#N (stereo unspecified) 9.77%, CN1CCN(c2nc(Nc3ccc(O)cc3)nc3ccccc23)CC1 -37.1%, CCOc1ccc(OCC(=O)Nc2c3c(nn2C(C)(C)C)CS(=O)(=O)C3)cc1 11.1%, CC/C(O)=C1\C(=O)CC(C)(C)CC1=NCCc1nc2ccccc2[nH]1 -7.57%, COCCOCCn1cnc2ccccc21 2.15%, CCc1ccc(Oc2nc([N+](=O)[O-])nn2C)cc1 27.6%, Cc1ccc(OCCCCN2CCCCC2)c(Br)c1 16.7%, Cc1ccc(Cn2nnc3c(=O)[nH]c(C4CCN(S(=O)(=O)/C=C/c5ccccc5)CC4)nc32)cc1 17.8%, CC1CCC2(CC1)NC(=O)N(Cc1nnc(-c3cccs3)o1)C2=O (stereo unspecified) 8.03%, O=C(NCCCN1CCOCC1)c1cc(-c2cccc(O)c2)on1 -0.573%, CN(CCC1CCOCC1)C(=O)CC1C(=O)NCCN1Cc1cccc(F)c1 (stereo unspecified) -8.17%, COc1ccc(CN(C)C(C)C(=O)NC2CCCc3ccccc32)cc1 (stereo unspecified) 24.3%, Cn1c(Nc2ccccc2)cc(=O)n(C)c1=O 6.86%, Cc1cccc(C)c1NC(=O)CN(C)C(=O)CCC(=O)c1ccccc1 15%, CC1CCCN(CCCNC(=O)CN2C(=O)COc3ccc(S(=O)(=O)N4CCOCC4)cc32)C1 (stereo unspecified) -34.2%, Cc1ccccc1NC(=O)COc1cccc2c1CCNC2=O 12.3%, N#C/C(=C\c1ccc(O)c(O)c1)C(=O)NCc1ccccc1 12.3%, O=S(=O)(Nc1cccc(-n2cnnn2)c1)c1cnc(Cl)c(Cl)c1 -3.26%, O=C(Oc1cccc(O)c1)C1CCCCC1 25.1%, COc1cc(NS(=O)(=O)c2ccc3ccccc3c2)c2ncccc2c1 26.4%, Nc1nonc1-n1nnc(C(=O)N/N=C/c2c[nH]c3ccccc23)c1-c1ccccc1 14.8%, O=C(c1cnn2ccccc12)N1CCc2ccccc21 5.86%, O=C(N/N=C/c1ccco1)c1csc2c1CCCC2 22.8%, Cc1nnc(NC(=O)CSc2nc(C3CCCCC3)nc3ccccc23)s1 -0.646%, CCOc1ccc(C(=O)CCC(=O)Nc2ccncc2)cc1 11.8%, CC(=O)Nc1ccc(N2C(=O)CC(Sc3nccc(C)n3)C2=O)cc1 (stereo unspecified) 10.2%, CC(=O)Nc1ccc(Nc2cc(C)nc(Nc3ccc(NC(C)=O)cc3)n2)cc1 8.84%, CCOC(=O)Cc1cc(=O)[nH]c(/N=C(\N)Nc2ccc(OC)cc2)n1 -4.74%, CCSc1ncnc2c(C#N)c3n(c12)CCCCC3 32.7%, CC(=O)NC(Cc1ccccc1)C(=O)NC1CCN(c2ncccc2[N+](=O)[O-])CC1 (stereo unspecified) 10.9%, CCn1c(SCc2cccc(C(=O)O)c2)nnc1-c1ccc(Cl)cc1 10.3%, CCCCCCCN=C(C)c1ccccc1O 5.76%, COc1ccc(C(=O)Nc2cc(C)c(NC(=O)c3ccccc3OC)cn2)cc1 28.7%, O=c1oc2ccccc2c(NC2CCCCC2)c1NS(=O)(=O)c1ccc(Cl)cc1 25.2%, CN(CC(=O)Nc1ccccc1[N+](=O)[O-])Cc1ccc(Br)cc1 1.11%, O=C(COC(=O)c1ccc([N+](=O)[O-])cc1Cl)NC(=O)c1ccccc1 -6.06%, CC(=O)Nc1sc2c(c1C(c1cccc(F)c1)N1CCN(CCO)CC1)CCCC2 (stereo unspecified) 14.7%, CSc1ccc(S(=O)(=O)NC2CCCCC2)cc1 31.1%, Cn1nc(C(F)(F)F)c2cc(C(=O)N3CCOCC3)sc21 3.93%, CCN(C(=O)CSc1nnnn1-c1ccccc1OC)C1CCS(=O)(=O)C1 (stereo unspecified) -2.5%, CC(=O)Nc1cccc(C(=O)OCC(=O)c2ccc3c(c2)OCO3)c1 2.44%, O=C(c1ccco1)N1CCN(C(=O)c2cc(-c3ccccc3F)no2)CC1 19.6%, O=C(COC(=O)c1cc[n+]([O-])cc1)Nc1ccc(Cl)c(C(F)(F)F)c1 5.05%, Cc1ccc(NC(=O)Cn2c(=O)n(CCC(=O)NC3CCN(Cc4ccccc4)CC3)c(=O)c3ccccc32)cc1 -1.05%, CCOc1ccc(CCNC(=O)COC(=O)CCS(=O)(=O)c2ccc(C)cc2)cc1OCC 8.24%, CC[C@]12c3[nH]c4ccc(Cl)cc4c3CCN1C(=O)[C@@H](CC(=O)NCCN1CCOCC1)C[C@@H]2C(=O)N1CCN(C(=O)C2CC2)CC1 24.7%, CC(=O)N1N=C(c2ccccc2)OC1c1cccnc1 (stereo unspecified) 0.277%, COc1ccccc1C(C)NC(=O)Cc1ccsc1 (stereo unspecified) -5.87%, COC(=O)c1ccccc1NC(=O)CSc1nc2c(c(=O)[nH]1)CCC2 16%, O=S(=O)(Nc1ccc(-c2ccc(N3CCOCC3)nn2)cc1)c1cc(Cl)ccc1Cl 36%, CC(CC(=O)N1CCN(c2ccccc2)CC1)S(=O)(=O)c1ccc2c(c1)NC(=O)CS2 (stereo unspecified) -6.88%, O=C(COc1ccc([N+](=O)[O-])cc1Cl)Nn1cnnc1 6.97%, COc1ccc2ccccc2c1CNc1nnnn1C -0.932%, COc1ccc2c(c1)cc1n2CCN=C1NN 45.5%, CCc1ccc(NC(=O)NC(C)c2ccc3c(c2)OCO3)cc1 (stereo unspecified) 22.5%, COc1ccc(Cl)cc1NC(=O)CN(C)C(=O)c1cc(-c2cccs2)nn1-c1ccccc1 25.9%, C#CCOc1ccc(/C=C2/C(=O)ON=C2C)cc1OCC 28.2%, Cc1cccc(-c2nc3ccccc3c(=O)n2NC(=O)Cc2ccc(Cl)cc2)c1 23.4%, COc1ccc(C(=O)CC(=O)c2ccc(C)cc2)c(O)c1 29.8%, COC1=C(N2CCOCC2)C(=O)c2ccccc2C1=O 2.06%, CC1CCCCC1NC(=O)CCS(=O)(=O)c1cccc2nonc12 (stereo unspecified) 4.3%, O=C1CC(C(F)(F)C(F)(F)C(F)(F)C(F)(F)F)=Nc2ccccc2N1 15.9%, COc1ccc(CC2c3cc(OC)c(OC)cc3CC[N+]2(C)CCC(=O)OCCCCCOC(=O)CC[N+]2(C)CCc3cc(OC)c(OC)cc3C2Cc2ccc(OC)c(OC)c2)cc1OC (stereo unspecified) 3.67%, CCCCNC(=O)CCn1nc(-c2ccc(Cl)cc2)ccc1=O 18%, COCCCNc1nc2ccccc2nc1NS(=O)(=O)c1ccc(F)cc1 21.6%, CC(OC(=O)c1ccc2ccccc2n1)C(=O)c1ccccc1 (stereo unspecified) 10.7%, O=C(NNC(=S)NC1CCCCC1)c1ccccc1Cl 5.3%, CCOc1ccc(CN2CCC(n3nccc3NC(=O)C3CC3)CC2)cc1CO -0.767%, CCOc1cccc(NC(=O)Cn2nc(-c3ccc4c(c3)OCCO4)ccc2=O)c1 -11.4%, Cc1cc(C)nc(SCc2ccccc2C#N)n1 8%, CC1CN(C(=O)c2ccc([N+](=O)[O-])s2)CC(C)O1 (stereo unspecified) 13.9%, Cc1ccc(C(C[N+](=O)[O-])c2c(C)cc3ccccn23)cc1 (stereo unspecified) 48.5%, CC(=O)Nc1ccc(NC(=O)COC(=O)C2CCC(C(C)(C)C)CC2)cc1 (stereo unspecified) 32.6%, CC(=O)c1ccc(NC(=O)C2CCCN2S(=O)(=O)c2cccs2)cc1 (stereo unspecified) 14.8%, CCCCC(NC(=O)c1cccc(Br)c1)C(=O)O (stereo unspecified) 4.77%, Oc1cccc(/C=N/Nc2ccc(Cl)nn2)c1O 24.4%
